The source made the active and inactive calls. No stated cut-off is given here; in the data, active means inhibition above about 31%; inactive means the rest.
Test: reversal of MRP1-mediated doxorubicin resistance, pilot screen, H69AR cells, doxorubicin co-treatment (AID 601)
Settings: H69AR cells, CellTiter-Glo, 72 h; compound alone cytotoxicity; at 10 µM

Row | Structure (SMILES) | viability [%]
1 | Cc1nnc2n(-c3ccc(Cl)cc3)c(=O)c3c4c(sc3n12)CN(C)CC4 | 91.6
2 | O=c1oc2c3c4c(cc2s1)CCCN4CCC3 | 95.6
3 | Cc1cc(C)n2nc(SCc3nc4ccccc4[nH]3)nc2n1 | 95.7
4 | Cc1cc(C)cc(N(CC(=O)Nc2cccc(C)n2)S(=O)(=O)c2c(C)noc2C)c1 | 85.6
5 | COc1cccc(C2C3=C(N=C4SCC(=O)N42)c2ccccc2CC3)c1OC (stereo not given) | 98.2
6 | O=C(Cn1nc(Cc2ccncc2)c2ccccc2c1=O)N1CCN(C(=O)c2ccco2)CC1 | 86
7 | O=C(Nc1c(C(=O)NCc2ccco2)cnn1-c1ccccc1)c1ccc(F)cc1 | 96.9
8 | Cc1nc2ccc(S(=O)(=O)NC(C(=O)Nc3nccs3)C(C)C)cc2s1 (stereo not given) | 95.7
9 | Cn1nnnc1SCC(=O)N1CCN(c2ccccc2)CC1 | 87.7
10 | COc1cc2c(cc1OC)-c1nnc(C)n1C1(CCCC1)C2 | 99
11 | CS(=O)(=O)N(Cc1ccco1)CC(O)Cn1c2ccccc2c2ccccc21 (stereo not given) | 80.5
12 | COc1cccc(C2=NOC(C(=O)N3CCc4ccccc4C3)C2)c1 (stereo not given) | 92
13 | O=C(CC1Oc2ccccc2NC1=O)NCCCN1CCOCC1 (stereo not given) | 93.5
14 | CCOC(=O)N1CCN(C(=O)c2ccc(CS(=O)(=O)c3c(Cl)cccc3Cl)o2)CC1 | 96.5
15 | CCn1cc(SCC(=O)Nc2cc(C)on2)c2ccccc21 | 84
16 | COc1ccccc1N1CCN(C(=O)N2CCOCC2)CC1 | 73.8
17 | O=C(CSc1nnc2ccccn12)c1ccccc1 | 94.5
18 | CCOc1ccc(N(CC(=O)OC)S(=O)(=O)c2ccc(OC)c(OC)c2)cc1 | 106
19 | CCCCSc1nc(CCC)cc(=O)[nH]1 | 88.2
20 | O=C(CN1CCN(Cc2ccccc2F)C1=O)NCc1cccnc1 | 107

Row | Structure (SMILES) | viability [%]
21 | COc1ccc(OC)c(C(=O)c2ccc(C(=O)O)cc2)c1 | 103
22 | Cc1ccc(C)n1-n1c(C)nc2sc(-c3ccccc3)cc2c1=O | 81.9
23 | CCn1c(C(=O)N2CCC(C(=O)N3CCN(c4ccccn4)CC3)CC2)cc2sccc21 | 87.1
24 | C=CCSc1nc(N)c2c(C)c(C)sc2n1 | 88
25 | COc1ccc(OCCSc2nc3ccccc3n2CC(=O)O)cc1 | 97.8
26 | Cc1nnc(SCC(=O)NCc2ccccc2)s1 | 101
27 | Clc1ccc(SCCCCn2ccnc2)cc1 | 99.2
28 | CC1(C)Oc2ccc3ccc(=O)oc3c2C(N2CCCCC2)C1O (stereo not given) | 92.6
29 | CSCCC(N=CC1=C(O)CC(C)(C)CC1=O)C(=O)O (stereo not given) | 87.2
30 | COc1ccc(C)cc1NC(=O)C1CCN(S(=O)(=O)c2cccc3cccnc23)CC1 | 90.9
31 | CCOc1ccc(-c2nnc(SCC(=O)N3CCN(c4ccccc4)CC3)o2)cc1 | 86.5
32 | CCCOc1ccc2ccccc2c1/C=N/n1cnnc1 | 72.3
33 | O=C(Cn1cc2c(n1)CCCCC2)N1CCc2ccccc21 | 87.8
34 | CCn1cc(C(=O)N2CCOCC2)c(=O)c2cc(S(=O)(=O)N(C)C3CCCCC3)ccc21 | 106
35 | COCCn1c(SCC(=O)Nc2ccc3c(c2)OCCO3)nc2c(c1=O)SC(C)C2 (stereo not given) | 84.4
36 | CC(C)CCN(C)C1CCN(S(=O)(=O)c2ccc(F)cc2)CC1 | 81
37 | COc1ccccc1-n1c(=O)[nH]c2c(C(N)=O)nc(-c3cccnc3)nc21 | 69.9
38 | Cn1c(/C=N/n2cnnc2)nc2ccccc21 | 83.4
39 | CN1CCN(CCCNC(=O)Cn2ncc3c4ccccc4n(C)c3c2=O)CC1 | 86
40 | CCOc1ccc(N(CC(=O)NCc2ccco2)S(=O)(=O)c2ccc(OC)c(OC)c2)cc1 | 83.7

Test: 384-well plate pilot, post-Golgi transport modulator project, inhibition of yeast transport mutant growth (AID 636)
Settings: absorbance 615 nm, about 18 h, stronger effect = higher value

Row | Structure (SMILES) | inhibition
41 | Cc1nnc2n(-c3ccc(Cl)cc3)c(=O)c3c4c(sc3n12)CN(C)CC4 | -4.94% (inactive)
42 | O=c1oc2c3c4c(cc2s1)CCCN4CCC3 | -4.42% (inactive)
43 | Cc1cc(C)n2nc(SCc3nc4ccccc4[nH]3)nc2n1 | 2.13% (inactive)
44 | Cc1cc(C)cc(N(CC(=O)Nc2cccc(C)n2)S(=O)(=O)c2c(C)noc2C)c1 | -0.64% (inactive)
45 | COc1cccc(C2C3=C(N=C4SCC(=O)N42)c2ccccc2CC3)c1OC (stereo not given) | -1.69% (inactive)
46 | O=C(Cn1nc(Cc2ccncc2)c2ccccc2c1=O)N1CCN(C(=O)c2ccco2)CC1 | -4.93% (inactive)
47 | O=C(Nc1c(C(=O)NCc2ccco2)cnn1-c1ccccc1)c1ccc(F)cc1 | -0.26% (inactive)
48 | Cc1nc2ccc(S(=O)(=O)NC(C(=O)Nc3nccs3)C(C)C)cc2s1 (stereo not given) | 0.13% (inactive)
49 | Cn1nnnc1SCC(=O)N1CCN(c2ccccc2)CC1 | 1.92% (inactive)
50 | COc1cc2c(cc1OC)-c1nnc(C)n1C1(CCCC1)C2 | 1.28% (inactive)
51 | CS(=O)(=O)N(Cc1ccco1)CC(O)Cn1c2ccccc2c2ccccc21 (stereo not given) | -3.9% (inactive)
52 | COc1cccc(C2=NOC(C(=O)N3CCc4ccccc4C3)C2)c1 (stereo not given) | -1.41% (inactive)
53 | O=C(CC1Oc2ccccc2NC1=O)NCCCN1CCOCC1 (stereo not given) | -5.07% (inactive)
54 | CCOC(=O)N1CCN(C(=O)c2ccc(CS(=O)(=O)c3c(Cl)cccc3Cl)o2)CC1 | -3.07% (inactive)
55 | CCn1cc(SCC(=O)Nc2cc(C)on2)c2ccccc21 | -4.13% (inactive)
56 | COc1ccccc1N1CCN(C(=O)N2CCOCC2)CC1 | -1.95% (inactive)
57 | O=C(CSc1nnc2ccccn12)c1ccccc1 | -4.27% (inactive)
58 | CCOc1ccc(N(CC(=O)OC)S(=O)(=O)c2ccc(OC)c(OC)c2)cc1 | 3.12% (inactive)
59 | CCCCSc1nc(CCC)cc(=O)[nH]1 | 2.05% (inactive)
60 | O=C(CN1CCN(Cc2ccccc2F)C1=O)NCc1cccnc1 | -3.87% (inactive)

Row | Structure (SMILES) | inhibition
61 | COc1ccc(OC)c(C(=O)c2ccc(C(=O)O)cc2)c1 | -3.73% (inactive)
62 | Cc1ccc(C)n1-n1c(C)nc2sc(-c3ccccc3)cc2c1=O | -0.38% (inactive)
63 | CCn1c(C(=O)N2CCC(C(=O)N3CCN(c4ccccn4)CC3)CC2)cc2sccc21 | -2.8% (inactive)
64 | C=CCSc1nc(N)c2c(C)c(C)sc2n1 | -0.52% (inactive)
65 | COc1ccc(OCCSc2nc3ccccc3n2CC(=O)O)cc1 | -3.21% (inactive)
66 | Cc1nnc(SCC(=O)NCc2ccccc2)s1 | -1.43% (inactive)
67 | Clc1ccc(SCCCCn2ccnc2)cc1 | 1.22% (inactive)
68 | CC1(C)Oc2ccc3ccc(=O)oc3c2C(N2CCCCC2)C1O (stereo not given) | -0.52% (inactive)
69 | CSCCC(N=CC1=C(O)CC(C)(C)CC1=O)C(=O)O (stereo not given) | -3.21% (inactive)
70 | COc1ccc(C)cc1NC(=O)C1CCN(S(=O)(=O)c2cccc3cccnc23)CC1 | -5.33% (inactive)
71 | CCOc1ccc(-c2nnc(SCC(=O)N3CCN(c4ccccc4)CC3)o2)cc1 | -3.73% (inactive)
72 | CCCOc1ccc2ccccc2c1/C=N/n1cnnc1 | -3.08% (inactive)
73 | O=C(Cn1cc2c(n1)CCCCC2)N1CCc2ccccc21 | -1.33% (inactive)
74 | CCn1cc(C(=O)N2CCOCC2)c(=O)c2cc(S(=O)(=O)N(C)C3CCCCC3)ccc21 | 0.26% (inactive)
75 | COCCn1c(SCC(=O)Nc2ccc3c(c2)OCCO3)nc2c(c1=O)SC(C)C2 (stereo not given) | -1.07% (inactive)
76 | CC(C)CCN(C)C1CCN(S(=O)(=O)c2ccc(F)cc2)CC1 | -1.87% (inactive)
77 | COc1ccccc1-n1c(=O)[nH]c2c(C(N)=O)nc(-c3cccnc3)nc21 | -3.2% (inactive)
78 | Cn1c(/C=N/n2cnnc2)nc2ccccc21 | -0.26% (inactive)
79 | CN1CCN(CCCNC(=O)Cn2ncc3c4ccccc4n(C)c3c2=O)CC1 | 1.15% (inactive)
80 | CCOc1ccc(N(CC(=O)NCc2ccco2)S(=O)(=O)c2ccc(OC)c(OC)c2)cc1 | -3.51% (inactive)

Source: PubChem BioAssay
